This is a sample that favours compounds with a hit; in the whole collection about 9.3% have one here.
Rab9 prom act: qHTS Assay for Rab9 Promoter Activators; Huh7 Rab9 promoter-luciferase reporter, luminescence, 24 h; 2.8% of 320,000 active; Potency, µM (titrated, usually from 9.22 µM), without a hit: at the top dose activation, negative = inhibition, hits mostly activators; also: % of control where 0% means no effect; nearly all actives have a fitted effect of over 60% in size
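Luminescence read-out: Huh7 cells stably expressing Rab9-luciferase, treated 24 h with compound at 37 °C, then lysed with luciferase reagent for 10 min at ambient before reading.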
ELG1 DNA repair: qHTS screen for small molecules that inhibit ELG1-dependent DNA repair in human embryonic kidney (HEK293T) cells expressing luciferase-tagged ELG1; HEK293T ELG1-luciferase reporter, luminescence, 16 h; DNA damage induced by 5-fluorouridine; Potency, µM (titrated, usually from 46.1 µM), for the others: at the highest dose activity change, negative = inhibition, actives largely listed as inhibitors; 2.3% of 330,000 active; AID 504467, 2011; also: % is scaled to controls: 0 for no effect and ±100 for the full control effect; nearly all actives have a fitted effect of over 55% in size
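Overnight (16 hr) co-exposure of 2,000 cells/well to 5-fluorouridine and compound at 37 °C preceded detection. Luciferase was quantified via ONE-Glo luminescence; loss of signal denotes inhibition.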
ELG1 genotoxic: qHTS screen for small molecules that induce genotoxicity in human embryonic kidney (HEK293T) cells expressing luciferase-tagged ELG1 | HEK293T ELG1-luciferase reporter, luminescence, 16 h | Potency, µM (doses to about 46 µM), without a hit: at the top dose activity change, positive = activation, most hits filed as activators | 1.3% of 330,000 active | AID 504466, 2011; also: % of control where 0% means no effect; nearly all actives have a fitted effect of over 60% in size
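Genotoxic stress is detected as increased luminescence from luciferase-tagged ELG1 in HEK293T cells, measured with ONE-Glo after a 16 hr treatment at 37 °C.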
NPC1 promoter act: qHTS Assay for NPC1 Promoter Activators | Huh7 NPC1 promoter luciferase reporter, 24 h | Potency, µM (series often up to 9.22 µM), for the others: at the highest dose activation, actives largely listed as activators | 2.4% of 320,000 active | AID 485313, 2010; also: % of control where 0% means no effect; nearly all actives have a fitted effect of over 60% in size
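Cells: Huh7 expressing luciferase under the NPC1 promoter, 1500/well. Seeded 2 h, compound added, incubated 24 h at 37 °C. Luciferase reagent, 10 min ambient, then luminescence.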
FLuc counter: qHTS profiling assay for firefly luciferase inhibitor/activator using purifed enzyme and Km concentrations of substrates (counterscreen for miR-21 project). Luciferin 4-monooxygenase (Photinus pyralis), P08659. purified FLuc, Km substrates, luminescence inhibition. Potency, µM (titrated, usually from 57.5 µM), inactives show top-dose activity change, negative = inhibition, most hits filed as inhibitors. AID 588342, 2011. 6.9% of 360,000 active;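 also: plate controls were vehicle for no effect and reference inhibitor for full effect; nearly all actives have a fitted effect of over 55% in size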
Target sequence (P08659 whole entry, looked up): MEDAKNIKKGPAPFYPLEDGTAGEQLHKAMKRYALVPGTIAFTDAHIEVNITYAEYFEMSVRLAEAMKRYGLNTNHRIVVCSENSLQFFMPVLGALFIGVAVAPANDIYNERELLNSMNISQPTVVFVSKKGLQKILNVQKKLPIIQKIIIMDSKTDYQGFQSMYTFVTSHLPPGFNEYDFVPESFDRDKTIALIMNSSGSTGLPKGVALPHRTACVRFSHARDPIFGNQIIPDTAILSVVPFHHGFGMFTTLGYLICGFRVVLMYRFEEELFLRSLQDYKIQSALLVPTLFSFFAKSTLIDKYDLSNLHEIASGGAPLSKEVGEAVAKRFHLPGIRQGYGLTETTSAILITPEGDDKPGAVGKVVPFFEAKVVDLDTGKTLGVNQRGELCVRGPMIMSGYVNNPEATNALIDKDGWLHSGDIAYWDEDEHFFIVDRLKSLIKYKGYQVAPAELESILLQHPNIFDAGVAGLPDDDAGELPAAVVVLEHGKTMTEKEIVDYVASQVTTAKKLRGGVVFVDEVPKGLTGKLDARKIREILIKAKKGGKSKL
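Purified P. pyralis luciferase, 10 nM final, with Km-level 10 uM D-luciferin and 10 uM ATP in 50 mM Tris acetate pH 7.5, 10 mM Mg acetate, 0.01% Tween-20, 0.05% BSA; 6-point qHTS titration about 60 µM downward; luminescence read.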
SMN2 splice enh: qHTS Assay for Enhancers of SMN2 Splice Variant Expression; HEK293 SMN2-luciferase splicing reporter, luminescence, 30-36 h; Potency, µM (top dose mostly 46.1 µM), inactives show at the top dose activity change, positive = activation, hits mostly activators; 2.8% of 210,000 active; also: % of control where 0% means no effect; nearly all actives have a fitted effect of over 55% in size
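qHTS luciferase splicing reporter: luminescence rises when SMN2 exon 7 is included in transfected HEK293 cells. Compound exposure lasted 30-36 h at 37C, with 4.5 mM final sodium butyrate as control, followed by a ONE-Glo read.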
* = called active by the depositor. Calls follow the shape of the dose curve; as a rule, active = well fitted curve in the direction sought with a large enough effect; inconclusive = small, poorly fitted or top-dose-only effect, or another doubt; inactive = no such curve, though single readings can be large; an effect the other way counts as inactive or inconclusive. Potency is read from the fitted curve at half-maximal effect.

Screening COc1ccc(CCN2CC(C(=O)NC3CCCCC3)CC2=O)cc1OC (stereo unspecified) returned Rab9 prom act -0.1%, ELG1 DNA repair 9.8%, ELG1 genotoxic -5.2%, NPC1 promoter act 5.5%, FLuc counter -4.8% and SMN2 splice enh -23.1%.
`CC(C)N1CCN(Cc2cnc(-c3ccccc3)s2)CC1CCO` (stereo unspecified) gave Rab9 prom act -1.3%, ELG1 DNA repair -24.2%, ELG1 genotoxic -1.8%, NPC1 promoter act 0.7% and FLuc counter 5.1%.
For CCOC(=O)c1ccc(NC(=O)Cn2cnc(S(=O)(=O)N3CCCC3)c2)cc1 the results were Rab9 prom act 0.2%, ELG1 DNA repair 8.9%, ELG1 genotoxic -0.2%, NPC1 promoter act -4.5% and FLuc counter -0.5%.
`Cc1c(C(=O)Nc2ccc3c(c2)OCO3)sc2ncn(CC(=O)N3CC(C)CC(C)C3)c(=O)c12` (stereo unspecified) gave Rab9 prom act -2.2%, ELG1 DNA repair 20.6µM*, ELG1 genotoxic 5.6%, NPC1 promoter act 0.8%, FLuc counter 0.2% and SMN2 splice enh 4.6%.
`Cc1ccc(-c2cc(C(F)(F)F)n3ncc(C(=O)O)c3n2)cc1` gave Rab9 prom act -1.7%, ELG1 DNA repair 9.2%, ELG1 genotoxic 3.2%, NPC1 promoter act -0.1%, FLuc counter 0.0% and SMN2 splice enh -11.2%.
Screening Cc1ccc2[nH]c3c(Cl)ncnc3c2c1 returned Rab9 prom act -2.7%, ELG1 DNA repair inconclusive, ELG1 genotoxic -0.1%, NPC1 promoter act -5.8% and FLuc counter -14.5%.
Screening COc1ccc(C2CCCN2C(=S)Nc2ccc(C)c(C)c2)cc1OC (stereo unspecified) returned Rab9 prom act 4.1%, ELG1 DNA repair 25.9µM*, ELG1 genotoxic -4.7%, NPC1 promoter act -4.2%, FLuc counter 1.2% and SMN2 splice enh -62.2%.
`COc1cc(C)ccc1OCc1cc(C(=O)N(Cc2c(C)nn(C)c2C)C2CC2)no1` gave Rab9 prom act inconclusive, ELG1 DNA repair inconclusive, ELG1 genotoxic 13.6%, NPC1 promoter act inconclusive and FLuc counter 12µM*.
Fc1ccc(Nc2nc(NCc3ccco3)c3ccccc3n2)cc1 was read as Rab9 prom act -6.4%, ELG1 DNA repair 23.1µM*, ELG1 genotoxic -6.8%, NPC1 promoter act 1.3% and FLuc counter inconclusive.
Cc1ccc(OCC(=O)Nc2ccc(S(=O)(=O)Nc3ccccn3)cc2)cc1C was read as Rab9 prom act -1.2%, ELG1 DNA repair -0.1%, ELG1 genotoxic 1.5%, NPC1 promoter act -2.7%, FLuc counter -1.5% and SMN2 splice enh -5.8%.
For CCOc1ccc(/C=N/NC(=O)c2ccc(CSc3nc4ccccc4[nH]3)cc2)cc1 the results were Rab9 prom act 11.8%, ELG1 DNA repair -9.1%, ELG1 genotoxic -2.2%, NPC1 promoter act 3.7%, FLuc counter 6.75µM* and SMN2 splice enh -6.8%.
`C/C(=N\Nc1nc(C(C)(C)C)cs1)c1ccc(O)cc1` gave Rab9 prom act inconclusive, ELG1 DNA repair inconclusive, ELG1 genotoxic inconclusive, NPC1 promoter act inconclusive and FLuc counter 21.3µM*.
O=C(O)c1ccc(N=Nc2c(-c3ccccc3)[nH]oc2=O)cc1 was read as Rab9 prom act inconclusive, ELG1 DNA repair inconclusive, ELG1 genotoxic 17.1%, NPC1 promoter act inconclusive and FLuc counter 10.7µM*.
For COc1ccc(C(C#N)N2CCCCCC2)cc1OC (stereo unspecified) the results were Rab9 prom act 3.6%, ELG1 DNA repair 0.0%, ELG1 genotoxic 0.7%, NPC1 promoter act 2.2%, FLuc counter 1.4% and SMN2 splice enh -7.0%.
Screening Cc1ccc(-n2cc(CNCCCn3ccnc3C)c(-c3ccc(F)cc3)n2)cc1 returned Rab9 prom act -4.2%, ELG1 DNA repair 11.3%, ELG1 genotoxic 0.7%, NPC1 promoter act -2.1% and FLuc counter 23.9µM*.
For C/C(=N\OC(=O)c1cccc(Cl)c1)c1sc(C)nc1C the results were Rab9 prom act 5.9%, ELG1 DNA repair 10.8%, ELG1 genotoxic 3.8%, NPC1 promoter act -2.5% and FLuc counter 6.75µM*.
`Cc1c(NC(=O)c2cc(-n3cnnc3)ccc2Cl)cccc1-c1nc2ccccc2o1` gave Rab9 prom act -1.7%, ELG1 DNA repair inconclusive, ELG1 genotoxic -0.9%, NPC1 promoter act 0.0%, FLuc counter 3.79µM* and SMN2 splice enh 7.2%.
For CCCCn1c(SCC(=O)c2cc(OC)ccc2OC)nc2cc(S(N)(=O)=O)ccc21 the results were Rab9 prom act 1.1%, ELG1 DNA repair 7.9%, ELG1 genotoxic -1.3%, NPC1 promoter act 0.1%, FLuc counter 0.2% and SMN2 splice enh -11.0%.
CCOC(=O)c1c(NC(=O)C2c3ccccc3Oc3ccccc32)sc2c1CCC(CC)C2 (stereo unspecified) was read as FLuc counter -2.6% and SMN2 splice enh 7.9%.
`O=C(Nc1ccc(NC(=O)c2ccc([N+](=O)[O-])o2)cc1Cl)c1ccco1` gave Rab9 prom act -11.6%, ELG1 DNA repair -2.1%, ELG1 genotoxic -4.8%, NPC1 promoter act -17.3% and FLuc counter 0.9%.
Screening COc1cc(O)c2c(=O)cc(-c3ccc(OC)c(-c4c(O)cc(O)c5c(=O)cc(-c6ccc(O)cc6)oc45)c3)oc2c1 returned SMN2 splice enh 5.4%.
For C[n+]1cc[nH]c1SCC(=O)c1ccccc1 the results were Rab9 prom act inconclusive, ELG1 DNA repair inconclusive, ELG1 genotoxic 18.4µM*, NPC1 promoter act inconclusive, FLuc counter 23.9µM* and SMN2 splice enh 20.8%.
For CCOC(=O)c1cccc(NC(=O)/C=C/c2ccc3c(c2)OCO3)c1 the results were Rab9 prom act 0.316µM*, ELG1 DNA repair inconclusive, ELG1 genotoxic inconclusive, NPC1 promoter act 0.316µM*, FLuc counter 1.9µM* and SMN2 splice enh inconclusive.
`COc1cccc(-c2noc(-c3ccc4c(c3)OCO4)n2)c1` gave Rab9 prom act 0.562µM*, ELG1 DNA repair inconclusive, ELG1 genotoxic 1.83µM*, NPC1 promoter act 2.51µM* and FLuc counter 0.536µM*.
`OCc1c(Cl)nc2ccccn12` gave Rab9 prom act -1.6%, ELG1 DNA repair 6.6%, ELG1 genotoxic 0.7%, NPC1 promoter act -5.1%, FLuc counter -1.2% and SMN2 splice enh 4.9%.
Cc1nn(-c2ccccc2)c(Cl)c1/C=N/NC(=O)c1ccn[nH]1 was read as Rab9 prom act 1.12µM*, ELG1 DNA repair inconclusive, ELG1 genotoxic 8.2µM*, NPC1 promoter act 0.224µM* and FLuc counter 0.757µM*.

Bioassay records from PubChem.
